The entries come from a sample that favours hits as a whole.
TTR transcr act = TTR transcription activation, primary screen; SH-SY5Y TTR promoter Gaussia luciferase, luminescence; 100% = recombinant luciferase protein wells; AID 1117267; actives 1.3% (n = 92,000); activation, % at 16.7 µM;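 active = activation above the mean of all tested compounds plus 3 SD, cut at about 9.5% in these data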;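 note: cells exposed to compounds for one day before reading; 0% = median of all test compound wells on the plate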
HuH7 TTR inh = decreases TTR transcription in HuH7 cells in activator counter-screen. shares compounds with TTR transcr act. HuH7 TTR promoter-Gaussia luciferase reporter, luminescence. inhibition, % at 16.7 µM. actives 4% (n = 1,100);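 active = average inhibition above the solvent-only control wells' mean plus 3 SD, cut at about 15% in these data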;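 note: 0% = cells with DMSO only and 100% = cells with inhibitor control FD; inhibitors lower well luminescence so higher value means more inhibition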
TTR act confirm = human TTR transcription activation, confirmation. SHSY5Y TTR promoter Gaussia luciferase, luminescence; 100% = purified Lucia enzyme wells, no cells. shares compounds with TTR transcr act. 1,100 tested, under 10 active. activation, % at 16.7 µM;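 active = mean activation above a set limit taken from the earlier primary screen, cut at about 11% in these data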;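 note: 0% = DMSO-treated cells and 100% = recombinant Lucia luciferase without cells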
* hit, by the source's call.

Fc1cc(F)cc(NC(=S)Nc2ccccc2N2CCOCC2)c1 was read as TTR transcr act 11.8*, HuH7 TTR inh -2.8 and TTR act confirm -0.9.
O=C(O)CCc1ccc(-c2ccccc2)n1NC(=O)c1ccco1 was read as TTR transcr act 21.6*, HuH7 TTR inh -18.7 and TTR act confirm 0.4.
CN(Cc1ccccc1)C(=O)OCc1cn(Cc2ccccc2Cl)nn1 was read as TTR transcr act -1.5.
Screening CCOC(=O)C(NC(=O)NCc1cccc(C(F)(F)F)c1)(OCC)C(F)(F)F (stereo not drawn) returned TTR transcr act -0.4.
C[C@@H]1CCN(C2CC2)S(=O)(=O)c2ccc(N3CCC[C@H]3C)cc2O1 was read as TTR transcr act -0.3.
C=CC[C@@H](CC(=O)N[C@H](CO)Cc1ccccc1)C(=O)N[C@@H](C)COC(=O)[C@@H](CC=C)Cc1ccc(F)cc1 was read as TTR transcr act -4.9.
Screening O=C1CN(S(=O)(=O)c2cccc(Br)c2)CCN1 returned TTR transcr act 13.9*, HuH7 TTR inh -10.5 and TTR act confirm 0.1.
COc1ccc(S(=O)(=O)N2CCOCC2)cc1C(=O)Nc1cccc(C(=O)NC2CC2)c1 was read as TTR transcr act 13.2*, HuH7 TTR inh -8.0 and TTR act confirm 1.6.
For CCOC(=O)C1CCN(C(=O)C(C)(C)NC(=O)Nc2ccc(OC)c(Cl)c2)CC1 the results were TTR transcr act -0.6.
COc1ccc(S(=O)(=O)n2c(N)nc3ccccc32)cc1 was read as TTR transcr act -1.2.
For Cc1ccc(CN2CCCCC(NC(=O)Nc3ccccc3)C2=O)cc1 (stereo not drawn) the results were TTR transcr act -2.1.
`CCC(CC)NC(=O)O[C@H]1CC[C@@]23CCCN2C(=O)CCC[C@H]3[C@H]1C` gave TTR transcr act 2.0.
Screening Cc1ccnc2nc(C(=O)Nc3ccc(N4CCOCC4)cc3)nn12 returned TTR transcr act 0.7.
O=C(CCc1nnc(CCCc2ccccc2)o1)N1CCCCCC1 was read as TTR transcr act -1.4.
COc1ccc(C(=O)C2CCN(c3ncnc4sccc34)CC2)cc1 was read as TTR transcr act -3.9.
Screening C=CCNC(=O)N1CCC(CO)(Cc2ccc(Cl)cc2)CC1 returned TTR transcr act -0.9.
O=C(Cc1n[nH]c(=O)c2ccccc12)Nc1ccc(-c2nnc3n2CCCCC3)cc1 was read as TTR transcr act 1.3.
`Cc1ccc(-n2c(=O)c3c4c(sc3n3c(=S)[nH]nc23)CCC4)cc1` gave TTR transcr act 14.7*, HuH7 TTR inh -8.5 and TTR act confirm 2.0.
Screening CCC[C@H]1[C@@H](OC(=O)NCc2ccc(C)o2)CC[C@@]23CCCN2C(=O)CCC[C@@H]13 returned TTR transcr act -1.4.
`CCOCCn1c(CN2CCN(c3ccccc3)CC2)nc2c1c(=O)n(C)c(=O)n2C` gave TTR transcr act 1.8.
Cc1ccccc1CN1CCCCC(NC(=O)Nc2ccccc2-c2ccccc2)C1=O (stereo not drawn) was read as TTR transcr act -1.4.
CC1=N/C(=C\c2ccc([N+](=O)[O-])cc2)C(=O)N1c1ccc(C)c(Cl)c1 was read as TTR transcr act -0.3.
For O=C(CSc1nnc(-c2cccc(F)c2)o1)NC1CCCC1 the results were TTR transcr act -1.4.
Cc1ccc(/C=N/NC(=O)Cc2cccs2)o1 was read as TTR transcr act 0.2.
Cc1cccc(S(=O)(=O)N2C[C@@H](O)COC[C@@H]3O[C@H](CC(=O)NCCCN4CCOCC4)CC[C@H]32)c1 was read as TTR transcr act -0.2.
O=C(NCCc1ccccc1)OCc1cn(Cc2ccccc2Cl)nn1 was read as TTR transcr act 0.7.

Bioassay records (PubChem BioAssay)
